Here are results for 15 molecules from PubChem BioAssay.

For part of these data: Entries with a potency or affinity are not part of this list. The source made the active and inactive calls.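 The calls were made as follows, unless noted: active = primary screen hit whose fluorescence ratio, in both repeats, exceeds the weak agonist control mean by 3 SD; inactive = the rest.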

The test system of assay [1] is TRPC4 beta (transient receptor potential cation channel C4), mouse. The experiment in a line: TRPC4 cation channel opening, retest – cell-based, Fluo4 calcium, HEK293 TRPC4beta/mu-opioid, duplicates, 10 µM, confirmation (AID 2426;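 active = fluorescence ratio normalized to control raised more than 50% in primary screen plus both repeat runs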;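 as to activation: percent rise of integrated ratio over buffer wells lacking compound which define 0%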). The conditions noted are these: Fluo4 calcium fluorescence, at 10 µM; active compounds read high.
The subject of assay [2] is transient receptor potential cation channel C4 beta (TRPC4), mouse. The experiment in a line: TRPC4 cation channel opening, second retest – cell-based, second round, Fluo4, HEK293 TRPC4beta/mu-opioid, 1 µM, confirmation (AID 2461;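 active = primary screen active and over 50% activation in each of two duplicate runs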;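 as to activation: 0% = wells without test compound as baseline of integrated fluorescence ratio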). Conditions: Fluo4 calcium fluorescence, at 1 µM; active compounds read high.
Assay [3] relates to TRPC4 (transient receptor potential cation channel C4 beta), mouse. The experiment in a line: potentiation of DAMGO EC20 TRPC4 response – cell-based, second round, Fluo-4, HEK293 TRPC4beta/mu-opioid, 1 µM, confirmation (AID 2554). The conditions noted are these: DAMGO EC20, Fluo-4 calcium flux, at 1 µM; active compounds read high. In general terms: A change in cytosolic calcium serves as a functional read-out for many receptors and channels.

Assay [4] concerns TRPC4 beta (transient receptor potential cation channel C4), mouse. The experiment in a line: potentiation of DAMGO EC20 TRPC4 response – cell-based, Fluo-4, HEK293 TRPC4beta/mu-opioid, confirmation (AID 2555;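 active = primary screen hit whose calcium fluorescence ratio, in both repeats, exceeds the weak agonist control mean by 3 SD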). The conditions noted are these: DAMGO EC20, Fluo-4 calcium flux, at 10 µM; active compounds read high.
The target of assay [5] is Short transient receptor potential channel 4 (Mus musculus) (UniProt Q9QUQ5). The experiment in a line: blockers of DAMGO-evoked TRPC4 calcium flux – cell-based, Fluo4, HEK293 TRPC4beta/mu-opioid, confirmation (AID 2636;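 active = calcium signal cut by more than 3 SD below the full-agonist control yet still positive, in both repeats and the earlier primary screen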). Conditions: at 10 µM; active compounds read high.
Assay [6] shares this target. Kind of assay: blockers of DAMGO-evoked TRPC4 calcium flux – cell-based, second round, Fluo4, HEK293 TRPC4beta/mu-opioid, 1 µM, confirmation (AID 2637;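 active = calcium signal ratio cut to more than 3 SD under the fully stimulated control mean yet still positive, in both repeats and the primary screen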). Conditions: at 1 µM; active compounds read high.
Assay [7] shares this target. Kind of assay: potentiation of DAMGO-evoked TRPC4 calcium signal – cell-based, HEK293 TRPC4/mu-opioid, Fluo-4 calcium, EC20 DAMGO, dose response (AID 434941;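 active = earlier screen potentiator hit that boosts the TRPC4 ion channel at some dose, with a dose response; inactive = no potentiation, no dose response, or not a prior hit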;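 also: calcium entry triggered by an EC20 dose of DAMGO at the co-expressed mu-opioid receptor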).
Assay [8] shares this target. The experiment in a line: block of DAMGO-driven TRPC4 calcium entry – cell-based, HEK293 TRPC4/mu-opioid, Fluo-4 calcium, dose response (AID 434942;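 active = primary screen inhibitor hit that blocks the TRPC4 channel at some tested dose, yielding a dose curve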).
The target in assay [9] is Short transient receptor potential channel 6 (Mus musculus) (UniProt Q61143). Kind of assay: TRPC6 blockade by TRPC4 inhibitor hits – cell-based, HEK293, membrane potential dye, duplicate, selectivity assay for TRPC4 inhibitor project, confirmation (AID 434948;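 active = active in primary screen and both duplicates, each dropping signal beyond three positive-control SD with fluorescence still positive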). Conditions: HEK293 TRPC6, membrane potential dye fluorescence, at 10 µM, stimulated with maximal-effect acetylcholine; active compounds read high.

For assay [10] the target is unchanged. The experiment in a line: TRPC6 opening by TRPC4 activator hits – cell-based, HEK293, membrane potential dye, duplicate, selectivity assay for TRPC4 activator project, confirmation (AID 434950;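 active = membrane potential signal rise above negative control mean plus 3 SD in both duplicates, also active in the earlier TRPC4 screen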;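 as to activation: 0% = buffer only wells and 100% = acetylcholine maximal-effect wells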). The conditions noted are these: HEK293 TRPC6, membrane potential fluorescence, at 10 µM; activation: active compounds read high; outcome: activation.
Assay [11] shares this target. Kind of assay: positive modulators of mouse TRPC6 channel – HEK293 cells, membrane potential dye, duplicate, selectivity assay for TRPC4 potentiator project, confirmation (AID 434952;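 active = compound raising the membrane signal above positive-control mean plus 3 SD in both repeats, and a primary screen hit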). The conditions noted are these: HEK293 TRPC6, membrane potential dye fluorescence, at 10 µM, maximal acetylcholine added after compound; active compounds read high.
Assay [12] deals with Short transient receptor potential channel 4 (Mus musculus) (UniProt Q9QUQ5). Kind of assay: calcium flux activators in TRPC4/5HT1a cells, counter-screen for TRPC4 activator project, cell-based, second counter screen, HEK293 TRPC4/5HT1a, Fluo-4 (AID 434977;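 active = calcium signal rise above buffer-control mean plus 5 SD in both duplicates, and also a hit in the primary screen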;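 as to activation: plate controls were assay buffer for no effect and maximal serotonin response for full effect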). The conditions noted are these: Fluo-4 calcium flux, at 10 µM; active compounds read high.
Assay [13] is described as follows: serotonin-gated TRPC4 signal block – cell-based, second counter screen, HEK293 TRPC4/5HT1a, Fluo-4, counter-screen for TRPC4 inhibitor project, confirmation (AID 434978;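 active = primary screen active whose calcium signal fell more than 3 SD beyond the full-serotonin control mean in both duplicate plates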;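 also: serotonin given first at submaximal then at maximal dose after compound preincubation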). Conditions: Fluo-4 calcium flux, at 10 µM, serotonin added to trigger calcium flux; active compounds read high. A general note: The purpose of a counterscreen is to sort out artefacts and off-target activity.

Assay [14] relates to TRPC4 (mouse), co-expressed with 5HT1a in HEK293. The experiment in a line: enhancement of serotonin-evoked TRPC4 response – cell-based, second counter screen, HEK293 TRPC4/5HT1a, Fluo-4, counter-screen for TRPC4 potentiator project, confirmation (AID 434979;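 active = signal rise over 3 SD above mean of control wells given weak agonist, in both repeats and first screen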). Conditions: Fluo-4 calcium flux, at 10 µM, serotonin added at its EC20 dose; active compounds read high.
A short description of assay [15]: nonspecific calcium rise without TRPC4 – cell-based, HEK293 mu-opioid receptor line, counter-screen for TRPC4 activator project, confirmation (AID 449723;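 active = hit in primary screen, with calcium signal over 5 SD above buffer well mean in both duplicates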;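 also: counter screen cells carry the mu-opioid receptor alone and lack TRPC4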). Conditions: HEK293 mu-opioid cells, Fluo-4 calcium fluorescence, at 10 µM; active compounds read high.
A short description of assay [16]: nonspecific potentiation of DAMGO calcium response – cell-based, HEK293 mu-opioid receptor line, counter-screen for TRPC4 allosteric potentiator project, confirmation (AID 449724;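 active = calcium signal rise more than 3 SD above the low-dose agonist control mean, in both duplicate plates and the primary screen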;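 also: HEK293 cells carrying mu-opioid receptor only with no TRPC4 channel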). Conditions: HEK293 mu-opioid receptor cells, Fluo-4 calcium flux, at 10 µM, compound added before EC20 DAMGO stimulus; active compounds read high.

Chain of Short transient receptor potential channel 4 (Mus musculus) (Q9QUQ5 whole entry, looked up): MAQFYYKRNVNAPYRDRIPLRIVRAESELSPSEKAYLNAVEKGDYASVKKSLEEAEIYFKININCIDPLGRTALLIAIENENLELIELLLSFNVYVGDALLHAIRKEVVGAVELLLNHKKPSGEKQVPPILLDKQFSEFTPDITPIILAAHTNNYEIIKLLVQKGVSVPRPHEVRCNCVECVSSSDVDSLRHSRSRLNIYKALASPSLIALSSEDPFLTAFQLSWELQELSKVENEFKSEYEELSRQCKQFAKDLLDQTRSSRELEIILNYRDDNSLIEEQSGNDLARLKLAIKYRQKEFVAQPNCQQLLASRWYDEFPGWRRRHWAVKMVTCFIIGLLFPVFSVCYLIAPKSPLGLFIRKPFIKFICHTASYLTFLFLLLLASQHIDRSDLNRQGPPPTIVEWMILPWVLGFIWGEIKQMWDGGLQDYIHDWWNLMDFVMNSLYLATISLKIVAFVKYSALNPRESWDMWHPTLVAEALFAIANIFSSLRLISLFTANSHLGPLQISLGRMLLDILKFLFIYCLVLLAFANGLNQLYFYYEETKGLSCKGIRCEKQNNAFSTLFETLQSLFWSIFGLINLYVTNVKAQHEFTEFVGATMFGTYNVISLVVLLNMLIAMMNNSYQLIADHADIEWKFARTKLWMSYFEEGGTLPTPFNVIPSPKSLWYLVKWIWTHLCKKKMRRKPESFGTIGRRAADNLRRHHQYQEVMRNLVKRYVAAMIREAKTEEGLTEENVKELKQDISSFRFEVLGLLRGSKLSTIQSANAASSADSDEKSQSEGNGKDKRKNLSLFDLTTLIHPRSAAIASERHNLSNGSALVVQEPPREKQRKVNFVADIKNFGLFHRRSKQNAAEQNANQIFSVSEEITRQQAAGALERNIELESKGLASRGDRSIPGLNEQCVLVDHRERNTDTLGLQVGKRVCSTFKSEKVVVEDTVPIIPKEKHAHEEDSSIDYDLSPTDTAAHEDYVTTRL
Chain of Short transient receptor potential channel 6 (Mus musculus) (Q61143 whole entry, looked up): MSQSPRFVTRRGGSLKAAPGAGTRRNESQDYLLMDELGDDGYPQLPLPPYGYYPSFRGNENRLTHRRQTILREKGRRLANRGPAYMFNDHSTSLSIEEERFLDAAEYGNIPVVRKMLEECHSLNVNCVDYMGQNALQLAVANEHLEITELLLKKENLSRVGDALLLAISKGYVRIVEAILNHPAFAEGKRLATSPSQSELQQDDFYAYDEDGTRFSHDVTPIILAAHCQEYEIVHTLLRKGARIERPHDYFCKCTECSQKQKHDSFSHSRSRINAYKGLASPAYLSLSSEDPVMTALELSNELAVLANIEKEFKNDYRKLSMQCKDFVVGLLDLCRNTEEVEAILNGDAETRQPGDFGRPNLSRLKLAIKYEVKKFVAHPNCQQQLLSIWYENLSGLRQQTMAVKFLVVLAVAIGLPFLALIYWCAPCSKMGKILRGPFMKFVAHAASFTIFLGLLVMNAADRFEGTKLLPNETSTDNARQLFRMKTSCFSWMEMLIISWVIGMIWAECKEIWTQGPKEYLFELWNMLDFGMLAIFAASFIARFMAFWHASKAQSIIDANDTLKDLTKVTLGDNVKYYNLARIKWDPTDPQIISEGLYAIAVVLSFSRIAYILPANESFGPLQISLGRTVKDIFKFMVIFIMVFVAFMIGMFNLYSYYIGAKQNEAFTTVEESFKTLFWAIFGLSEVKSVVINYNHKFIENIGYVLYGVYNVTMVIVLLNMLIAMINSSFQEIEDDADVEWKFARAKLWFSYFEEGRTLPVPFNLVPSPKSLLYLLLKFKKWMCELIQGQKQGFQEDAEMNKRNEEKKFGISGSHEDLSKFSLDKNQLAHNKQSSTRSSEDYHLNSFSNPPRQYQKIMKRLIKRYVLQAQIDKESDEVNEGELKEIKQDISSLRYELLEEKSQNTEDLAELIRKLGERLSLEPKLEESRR

Turning to `CCCCC(c1nnnn1CC1CCCO1)N1CCN(c2nc3ccccc3s2)CC1` (stereo not given), the values for the activation in assay [1], in assay [10] and in assay [12] were 88% (active), 60.5% (active) and 12.7% (active), respectively. The result in assay [2], in assay [3], in assay [4], in [5], in assay [6] and in assay [7] was inactive. Besides, the outcome in assay [8], in assay [9], in assay [11], in [13], in assay [14] and in [15] was inactive. Also, the outcome in assay [16] was inactive.
Turning to `O=C(NCCc1cccc(Cl)c1)c1ccc(OC2CCN(Cc3ccccn3)CC2)cc1`, the activation was 69% (active) in assay [1] and 43.5% (active) in assay [10]. Moreover, the outcome in assay [2], in assay [3], in assay [4], in assay [5], in assay [6] and in [7] was inactive. For the same molecule, the result in assay [8], in assay [9], in assay [11], in assay [12], in assay [13] and in [14] was inactive. Also, the outcome in [15] and in [16] was inactive.
Consider `O=C(c1cccs1)N1CCN(c2ncc(Br)cn2)CC1`, for which the activation in assay [1] is 215% (active); in assay [2], 91% (active); in [10] it was 35.5% (active); in assay [12], 79.8% (active). Further, the result in assay [3], in assay [4], in assay [5], in [6], in [7] and in assay [8] was inactive. Further, the call in assay [9], in assay [11], in assay [13], in assay [14], in [15] and in [16] was inactive.
`Cc1cc(NC(=O)c2cnn3cccnc23)nn1CC(=O)Nc1cccnc1`: the result in assay [1], in assay [2], in [5], in assay [6], in assay [7] and in [8] was inactive. Besides, the outcome in [9], in assay [10], in assay [11], in [12], in assay [13] and in assay [15] was inactive. In addition, the outcome in assay [16] was inactive. For the same molecule, the potentiation in [3] is 22% (active); in assay [4] it was 109% (active); in assay [14], 72.1% (active).
For `CN(C)C(CNC(=S)Nc1ccc(F)cc1)c1cccnc1` (stereo not given), the values for the activation in assay [1], in assay [2] and in assay [10] were 95% (active), 82% (active) and 28.5% (active), respectively. For the same molecule, the outcome in assay [3], in assay [4], in assay [5], in assay [6], in [7] and in assay [8] was inactive. In addition, the outcome in assay [9], in assay [11], in assay [12], in [13], in assay [14] and in assay [15] was inactive. For the same molecule, the result in [16] was inactive.
Regarding `Cc1ccccc1N(CC(=O)N/N=C/c1ccc(F)cc1)C(=O)c1ccccc1`, the outcome in assay [1], in [2], in assay [3], in [4], in assay [5] and in [6] was inactive. Moreover, the result in assay [7], in assay [8], in assay [9], in [10], in [11] and in assay [12] was inactive. The outcome in assay [13], in [14], in assay [15] and in [16] was inactive.
For the molecule `NC(=O)C1CCCN(CC(O)COCc2ccc(Cl)cc2)C1` (stereo not given), the activation is 140% (active) in [1], 133% (active) in assay [2], 31.5% (active) in assay [10] and 69.7% (active) in [12]. The outcome in [3], in assay [4], in assay [5], in [6], in assay [7] and in assay [8] was inactive. Also, the molecule was classed as inactive in assay [9], in [11], in assay [13], in assay [14], in assay [15] and in assay [16].
As for `Cc1ccc2[nH]c3c(=O)n(CCc4cnc[nH]4)cnc3c2c1`, the activation in [1] was 126% (active); in assay [10], 27.5% (active); in assay [12] it was 33.2% (active). Moreover, the result in [2], in assay [3], in assay [4], in assay [5], in assay [6] and in [7] was inactive. Further, the outcome in assay [8], in [9], in assay [11], in assay [13], in assay [14] and in [15] was inactive. Also, the result in [16] was inactive.
Take `CCN1CCN(c2ccc(S(=O)(=O)N3CCOCC3)cc2NC(=O)C(C)Oc2cccc(Cl)c2)CC1` (stereo not given): the activation was 83% (active) in assay [1], 38% (active) in [10] and 11.3% (active) in [12]. Besides, the outcome in assay [2], in assay [3], in assay [4], in [5], in assay [6] and in assay [7] was inactive. The result in assay [8], in assay [9], in [11], in [13], in assay [14] and in assay [15] was inactive. Besides, the outcome in assay [16] was inactive.
For `O=C(NCCc1ccccn1)C(F)(F)C(F)(F)C(F)(F)C(F)(F)C(F)(F)C(F)F`, the activation in assay [1] is 178% (active); in assay [12] it was 46% (active). For the same molecule, the outcome in [2], in assay [3], in assay [4], in assay [5], in assay [6] and in assay [7] was inactive. For the same molecule, the outcome in [8], in [9], in assay [10], in [11], in assay [13] and in assay [14] was inactive. Besides, the outcome in assay [15] and in assay [16] was inactive.
In the case of `CCN1CCN(c2c(S(=O)(=O)c3ccc(C)c(C)c3)cnc3ccc(F)cc23)CC1`, the activation in [1] is 106% (active); in assay [10], 50% (active). Moreover, the outcome in assay [2], in assay [3], in assay [4], in assay [5], in assay [6] and in assay [7] was inactive. The result in [8], in assay [9], in assay [11], in [12], in assay [13] and in assay [14] was inactive. Further, the result in [15] and in [16] was inactive.
For `Cc1ccc(C2(O)CN(c3ccccc3C)C3=[N+]2CCS3)cc1` (stereo not given), the activation in assay [1] was 87% (active); in assay [2] it was 76% (active); in assay [10], 43.5% (active). For the same molecule, the outcome in assay [3], in assay [4], in assay [5], in assay [6], in [7] and in assay [8] was inactive. For the same molecule, the outcome in [9], in [11], in [12], in assay [13], in assay [14] and in assay [15] was inactive. Moreover, in assay [16], the result was inactive.
Turning to `CN(C)C(CNC(C(=O)Nc1ccc(F)cc1)c1ccccc1)c1ccccc1` (stereo not given), the activation in assay [1] is 126% (active); in assay [2] it was 68% (active). In addition, the result in [3], in assay [4], in [5], in assay [6], in assay [7] and in [8] was inactive. Besides, the call in assay [9], in [10], in assay [11], in [12], in [13] and in assay [14] was inactive. For the same molecule, the outcome in [15] and in assay [16] was inactive.
Consider `CCCCC(=O)NNC(=S)NC(=O)c1ccc(C)cc1`, for which the activation in assay [1] was 240% (active); in assay [12], 15% (active). For the same molecule, the outcome in assay [2], in [3], in [4], in [5], in assay [6] and in assay [7] was inactive. The outcome in assay [8], in assay [9], in [10], in assay [11], in assay [13] and in assay [14] was inactive. Besides, the result in [15] and in [16] was inactive.
Consider `CCCCCSc1nnc2c(n1)OC(c1cccn1C)N(C(C)=O)c1ccccc1-2` (stereo not given), for which the result in assay [1], in [2], in assay [3], in assay [4], in assay [5] and in [6] was inactive. Also, the result in [7], in assay [8], in assay [9], in [10], in [11] and in [13] was inactive. The outcome in assay [14], in assay [15] and in assay [16] was inactive. For the same molecule, the activation in assay [12] was 18% (active).
